Legend:
Settings in all cases: concentration: 1 μM,replicates: in singlicate; n = 1
WNK1 = system: WNK1
WNK2 = system: WNK2
WNK3 = system: WNK3
WNK4 = system: WNK4
YANK1 = system: T1, YANK1
T1 construct: gene STK32A

YANK2 = system: T2, YANK2
T2 construct: gene STK32B

YANK3 = system: T3, YANK3
T3 construct: gene STK32C

YES = system: T4, YES
T4 construct: gene YES1

YSK1 = system: T5, YSK1
T5 construct: gene STK25

YSK4 = system: T6, YSK4
T6 construct: gene MAP3K19

ZAK = system: ZAK
ZAP70 = system: ZAP70
p38-alpha = system: T7, p38-alpha
T7 construct: gene MAPK14

p38-beta = system: T8, p38-beta
T8 construct: gene MAPK11

p38-delta = system: p38-delta
p38-gamma = system: T9, p38-gamma
T9 construct: gene MAPK12
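Note: KINOMEscan kinase panel screen.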

Structure (SMILES)	%Inh (WNK1) [%]	%Inh (WNK2) [%]	%Inh (WNK3) [%]	%Inh (WNK4) [%]	%Inh (YANK1) [%]	%Inh (YANK2) [%]	%Inh (YANK3) [%]	%Inh (YES) [%]	%Inh (YSK1) [%]	%Inh (YSK4) [%]	%Inh (ZAK) [%]	%Inh (ZAP70) [%]	%Inh (p38-alpha) [%]	%Inh (p38-beta) [%]	%Inh (p38-delta) [%]	%Inh (p38-gamma) [%]
O=C(Nc1ccc(Oc2ccc3nc(NC(=O)C4CC4)cn3n2)c(F)c1)c1cccn(-c2ccccc2)c1=O	0	0	0	0	0	0	37	45	0	0	77	0	4	9	0	87
CN(c1ccc2c(c1)nc(NCc1ccc(F)cc1)n2C)c1ccnc(Nc2ccc(CS(C)(=O)=O)cc2)n1.Cl [GW813244]	17	3	13	0	0	0	0	7	4	99.3	41	13	13	6	0	44
NC(=O)c1ccc(-c2cc3ncnc(SCC(=O)O)c3s2)cc1	0	0	0	0	0	0	0	0	0	63	0	0	0	2	24	0
CCCC(=O)Nc1n[nH]c2ncccc12 [SB-601436]	0	0	0	14	0	0	0	0	0	0	20	0	0	0	0	13
C[C@@H](Oc1cc(-n2cnc3cc(-c4ccncc4)ccc32)sc1C(N)=O)c1ccccc1Cl [GSK479719]	32	76	90.2	2	7	0	26	44	0	97.5	0	15	71	0	14	0
CC(C)c1nc(-c2cccc(NS(=O)(=O)c3ccccc3)c2)c(-c2ccnc(Nc3ccc4c(c3)CN(C)CC4)n2)s1 [GSK1649598]	8	0	12	0	20	28	11	99.7	56	55	98.6	7	91.5	35	48	7
CN(c1ccccc1CNc1nc(Nc2ccc3c(c2)CC(=O)N3)ncc1C(F)(F)F)S(C)(=O)=O	0	0	0	0	11	0	0	29	11	91.4	0	0	0	0	56	0
O=C(Nc1ccccc1)c1cccc(Oc2ccc3nccn3n2)c1	4	3	8	36	0	0	0	0	0	12	0	0	0	0	0	3
FC(F)(F)c1cc(Br)cc(Nc2nccc(-c3cnn4ncccc34)n2)c1 [GW810578]	14	25	0	0	0	0	25	0	0	64	16	0	0	0	0	41
Nc1nccc(-c2ccc3c(N)n[nH]c3c2)n1 [GSK1034945]	6	0	3	0	21	0	9	0	17	72	1	0	0	0	36	0
Cn1ccc2ncnc(Oc3ccc(NC(=O)Nc4cnn(C(C)(C)C)c4)c(Cl)c3)c21	62	0	0	3	1	11	9	0	8	34	0	6	91.6	28	3	24
CNC(=O)c1ccccc1Nc1nc(Nc2cccc(CS(C)(=O)=O)c2)ncc1C.O=CO [GSK1520489]	9	79	65	29	44	0	0	99.8	45	99.8	0	0	0	0	2	0
OCCn1cc(-c2cnc3nnn(Cc4ccc5ncccc5c4)c3n2)cn1	0	0	0	0	3	0	0	0	0	0	0	0	0	20	0	0
O=C(NOCC1CC1)c1cc(Br)c(F)c(F)c1Nc1ccc(I)cc1Cl	0	0	0	16	0	0	2	0	0	0	0	0	0	1	35	0
COc1ccc(Nc2nccc(N3CCC(NC(=O)c4cccc(C#N)c4)C3)n2)cc1 (stereo not shown) [GSK1379730]	2	5	18	0	0	0	0	15	0	0	26	0	5	0	38	0
CC(=O)Nc1nc2cnc(Nc3cc(NC(=O)c4cccc(CC(C)(C)C#N)c4)ccc3C)nc2s1	0	47	0	26	1	12	9	17	0	40	0	5	100	100	43	74
N#Cc1cccc(C(=O)NC2CCN(c3ccnc(Nc4ccc(F)cc4)n3)C2)c1 (stereo not shown) [GSK1379708]	0	0	12	76	2	0	10	0	0	16	0	0	35	0	38	0
Cc1cccc2c(-c3ccncc3)c(-c3ccc(F)cc3)nn12.Cl [GW461487]	0	0	13	0	27	8	22	11	11	0	0	5	98.3	22	39	17
Cc1ccc2c(-c3ccnc(Nc4ccc(C(F)(F)F)cc4)n3)cnn2n1 [GW819776]	3	0	0	0	0	0	0	0	0	43	0	15	0	0	0	44
COc1cc2nccc(Nc3ccc(Oc4ccccc4)cc3)c2cc1OC.Cl [GI261656]	0	0	42	28	7	0	0	79	0	0	55	0	0	0	20	0
C[C@@H]1CNc2c(sc3ccc4nc(-c5ccncc5)ccc4c23)C(=O)N1	0	0	0	0	21	0	17	0	0	56	0	0	0	8	11	16
CCN1CCN(CCCC(=O)Nc2n[nH]c3nc(-c4ccc(O)cc4)c(Br)cc23)CC1 [SB-731579]	0	0	0	0	0	0	0	0	0	85	0	0	2	0	30	0
CCn1c(-c2nonc2N)nc2cncc(CNC3CCNCC3)c21.Cl [SB-747651]	14	0	34	21	3	0	40	11	0	87	7	32	0	0	44	10
COc1cc(Nc2nccc(N3CCC(NC(=O)c4cccc(C#N)c4)C3)n2)cc(OC)c1OC (stereo not shown) [GSK1379751]	13	19	37	39	0	0	0	20	3	39	0	45	23	0	22	0
O=c1[nH]cc(-c2ccc(O)cc2)c2sc(-c3ccncc3)cc12 [GSK1033723]	1	26	18	10	10	0	14	5	0	98.8	1	0	0	0	0	26

Structure (SMILES)	%Inh (WNK1) [%]	%Inh (WNK2) [%]	%Inh (WNK3) [%]	%Inh (WNK4) [%]	%Inh (YANK1) [%]	%Inh (YANK2) [%]	%Inh (YANK3) [%]	%Inh (YES) [%]	%Inh (YSK1) [%]	%Inh (YSK4) [%]	%Inh (ZAK) [%]	%Inh (ZAP70) [%]	%Inh (p38-alpha) [%]	%Inh (p38-beta) [%]	%Inh (p38-delta) [%]	%Inh (p38-gamma) [%]
Cn1ccc2ncnc(Oc3ccc(NC(=O)Nc4cccc(C(F)(F)F)c4)c(Cl)c3)c21	0	0	0	0	0	0	13	0	0	77	14	0	0	44	35	10
C[C@@H]1CCN(C(=O)N2CCCC2)C[C@@H]1N(C)c1ncnc2[nH]ccc12	6	45	0	0	15	0	0	0	0	82	12	0	5	2	25	10
CCNCC(Cc1ccccc1)NC(=O)c1cc(Br)c(-c2ccnc3[nH]ccc23)s1.Cl.Cl (stereo not shown) [GSK1383280]	0	0	9	28	23	0	11	19	18	92.5	15	0	11	0	53	0
Cc1ccc(C(=O)Nc2ccc(Oc3ccc4nc(NC(=O)C5CC5)cn4c3)c(F)c2)c(=O)n1-c1ccccc1	0	0	0	0	0	0	0	71	0	0	96.1	0	0	0	0	34
CN1CCN(CCCNc2nccc(-c3c(-c4ccc(F)cc4)nn4cc(C(N)=O)ccc34)n2)CC1 [GW622475]	9	8	20	14	20	17	16	24	22	14	31	0	99.9	79	26	13
CN1CCN(CCNc2nc3cc(Oc4ccc(NC(=O)Nc5cc(C(F)(F)F)ccc5F)cc4)ccc3[nH]2)CC1.Cl.Cl [GW768504]	0	0	0	0	0	0	4	0	9	10	2	12	0	7	0	27
NC(=O)Nc1sc(-c2ccc(F)cc2)cc1C(N)=O [GW789449]	0	0	2	0	4	0	0	0	0	82	21	5	6	0	0	16
Cl.c1ccc(Oc2ccc(Nc3ccnc4cc(-c5ccc(CN6CCNCC6)o5)ccc34)cc2)nc1 [GW567142]	0	16	11	0	0	0	0	70	22	30	60	0	12	0	39	5
COc1cccc(C2=C(Nc3cccc(Cl)c3)C(=O)NC2=O)c1 [SB-341556]	20	29	19	0	5	0	11	17	0	38	16	1	0	0	11	0
CC(C(=O)NC1CCN(c2ccnc(Nc3ccc(F)cc3)n2)C1)c1ccc(Cl)cc1 (stereo not shown) [GSK1379713]	1	0	73	0	0	0	0	0	0	0	5	0	8	0	5	0
Cn1ccc2ncnc(Oc3ccc(NC(=O)Nc4cncc(C(F)(F)F)c4)c(Cl)c3)c21	0	0	0	0	0	2	25	0	0	17	0	0	47	30	0	0
COc1cccc(CNC(=O)NC2CCN(c3ccnc(Nc4cc(OC)c(OC)c(OC)c4)n3)C2)c1 (stereo not shown) [GSK1379765]	4	33	34	43	0	0	7	7	0	37	26	43	12	0	44	1
C[C@@H]1CNc2c(sc3ccc4nc(-c5ccc(O)cc5)ccc4c23)C(=O)N1	0	2	0	11	0	9	1	0	0	46	0	0	5	33	30	2
Cc1ccc(Nc2ccnc(Nc3ccc4c(c3)CS(=O)(=O)C4)n2)cc1O.Cl [GW579362]	0	33	33	9	26	0	0	81	39	99.1	56	37	96.8	85	99.8	23
CN(c1cccc(CNc2nc(Nc3ccc4c(c3)CC(=O)N4)ncc2C(F)(F)F)c1)S(C)(=O)=O	0	0	0	0	0	0	0	3	0	96.8	0	0	0	0	11	9
Cn1cc(-c2cccc3c(N)c(C(N)=O)nnc23)cn1	11	0	0	0	30	0	0	0	5	94.4	0	9	2	16	6	27
COC(=O)c1cccc(NC(=O)NC2CCN(c3ccnc(NCc4ccc(F)cc4)n3)CC2)c1 [GSK1379860]	10	9	18	31	0	0	0	8	0	9	0	0	0	0	34	0
Cc1nnc(-c2ccc3occ(-c4ccc(S(C)=O)cc4)c3n2)o1 (stereo not shown)	0	0	0	0	0	0	16	0	7	0	0	0	0	0	0	0
O=C1NCCc2[nH]c(-c3ccncc3)cc21	0	26	0	22	0	0	6	0	0	99.4	20	0	2	27	62	26
CSc1nccc(-c2c(-c3ccc(F)cc3)ncn2CCCN2CCOCC2)n1.Cl [SB-217146]	21	0	0	0	0	0	0	0	0	25	0	8	67	0	0	2
CCOC(=O)N1CCC(n2cnc(-c3ccc(F)cc3)c2-c2ccnc(N)n2)CC1 [SB-219952]	28	72	45	0	15	15	0	10	0	9	9	14	95.3	34	0	23
Cc1ccn2nc(-c3ccc(F)cc3)c(-c3ccncc3)c2c1.Cl [GW457859]	0	5	30	55	91.9	13	0	5	15	0	0	0	99.7	18	52	30
Cn1ccc2ncnc(Oc3ccc(NC(=O)Nc4cc(C(C)(C)C)on4)c(Cl)c3)c21	0	20	0	0	0	5	0	3	0	99.5	87	0	97.2	78	36	56
COc1cc2ncn(-c3cc(OCC4CCCCC4)c(C(N)=O)s3)c2cc1OC [GSK204559]	0	0	0	0	0	8	6	4	24	35	7	0	0	0	28	0

— article PMC5540273 (PLoS ONE, 2017)
